Data: ChEMBL document CHEMBL1961873, “Compounds: GSK PKIS; Assays: Nanosyn kinase panel” (2012)
Values joined by “and” are separate entries in the source; they are usually repeats but may differ in a detail not shown here. Equal values may be shown once.

Legend:
[1] = target: Serine/threonine-protein kinase PAK 6 (Homo sapiens) (UniProt Q9NQU5); details: at 1 µM;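 further: values are mean percent inhibition of PAK6 kinase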
[2] = tested on: Tyrosine-protein kinase ABL1 (Homo sapiens), P00519 [E255K]; details: at 0.1 µM
[3] = tested on: Tyrosine-protein kinase ABL1 (Homo sapiens), P00519 [E255K]; details: at 1 µM
[4] = tested on: Tyrosine-protein kinase ABL1 (Homo sapiens), P00519 [H396P]; details: at 0.1 µM
[5] = tested on: Tyrosine-protein kinase ABL1 (Homo sapiens), P00519 [H396P]; details: at 1 µM
[6] = tested on: Tyrosine-protein kinase ABL1 (Homo sapiens), P00519 [M351T]; details: at 0.1 µM
[7] = tested on: Tyrosine-protein kinase ABL1 (Homo sapiens), P00519 [M351T]; details: at 1 µM
[8] = tested on: Tyrosine-protein kinase ABL1 (Homo sapiens), P00519 [Q252H]; details: at 0.1 µM
[9] = tested on: Tyrosine-protein kinase ABL1 (Homo sapiens), P00519 [Q252H]; details: at 1 µM
[10] = tested on: Tyrosine-protein kinase ABL1 (Homo sapiens), P00519 [T315I]; details: at 0.1 µM

Serine/threonine-protein kinase PAK 6 (Homo sapiens), sequence (Q9NQU5 whole entry, looked up): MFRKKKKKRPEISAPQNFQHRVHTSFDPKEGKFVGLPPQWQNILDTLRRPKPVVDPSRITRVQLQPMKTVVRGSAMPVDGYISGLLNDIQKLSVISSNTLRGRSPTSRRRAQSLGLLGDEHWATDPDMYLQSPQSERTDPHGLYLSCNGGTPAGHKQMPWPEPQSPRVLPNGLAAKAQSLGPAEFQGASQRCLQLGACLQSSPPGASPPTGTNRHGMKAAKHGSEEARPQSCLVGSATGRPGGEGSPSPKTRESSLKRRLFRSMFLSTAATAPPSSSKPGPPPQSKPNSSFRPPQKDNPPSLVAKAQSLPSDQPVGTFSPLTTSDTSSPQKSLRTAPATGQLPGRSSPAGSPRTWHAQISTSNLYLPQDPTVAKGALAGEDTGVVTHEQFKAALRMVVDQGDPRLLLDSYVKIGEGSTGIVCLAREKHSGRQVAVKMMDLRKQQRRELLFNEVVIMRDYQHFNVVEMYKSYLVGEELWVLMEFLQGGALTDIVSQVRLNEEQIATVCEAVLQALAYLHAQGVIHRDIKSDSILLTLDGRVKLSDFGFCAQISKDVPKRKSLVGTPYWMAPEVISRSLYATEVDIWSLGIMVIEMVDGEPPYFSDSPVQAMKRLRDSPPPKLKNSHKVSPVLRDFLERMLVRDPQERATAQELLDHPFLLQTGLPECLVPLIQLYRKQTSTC

Row | Structure (SMILES) | inhibition [1] | inhibition [2] | inhibition [3] | inhibition [4] | inhibition [5] | inhibition [6] | inhibition [7] | inhibition [8] | inhibition [9] | inhibition [10]
1 | N#Cc1cccc(Nc2ncc(-c3ccccc3)o2)c1 | -3.46% | 1.93% | 13.5% | 4.61% | 26.9% | 2.88% | 27.1% | 3.25% | 21.2% | 2.21%
2 | CCn1c(-c2nonc2N)nc2cncc(C(=O)NCCNC)c21 | -1.02% | 3.42% | 4.29% | 3.77% | 6.65% | -0.31% | 3.11% | 4.53% | 5.61% | 3.85%
3 | CS(=O)(=O)Nc1ccc(-c2cc(-c3ccccc3)cc(C(N)=O)c2N)cc1 | -8.25% | 1.39% | 2.13% | 1.72% | 3.82% | 0.69% | 2.62% | 2.8% | 3.07% | 0.02%
4 | Fc1ccc(Nc2nccc(-c3c(-c4ccc(C(F)(F)F)cc4)nn4ncccc34)n2)cc1F | 1.02% | 0.93% | 3.19% | 3.64% | 1.04% | 2.73% | 2.45% | 3.28% | -0.3% | 3.85%
5 | N#Cc1ccc2c(-c3ccnc(NC4CC4)n3)c(-c3ccc(F)cc3)nn2c1 | -2.35% | -0.39% | 0.55% | -0.57% | 3.93% | -0.71% | 3.61% | 0.81% | 4.72% | -0.18%
6 | NC(=O)c1ccc2c(-c3ccnc(NCCCO)n3)c(-c3ccc(F)cc3)nn2c1 | -5.05% | 4.7% | 7.28% | 6.27% | 8.34% | 3.9% | 10.1% | 5.67% | 10.2% | 2.91%
7 | COc1ccc(Nc2ncc(-c3ccccc3)o2)cc1OC | -2.99% | 4.59% | 32.7% | 10.7% | 53.6% | 10.2% | 56.2% | 7.95% | 44.7% | 1.08%
8 | CS(=O)(=O)CCNCc1ccc(-c2ccc3ncnc(Nc4ccc(OCc5ccccc5)cc4)c3c2)o1 | -0.08% | 2.13% | 3.38% | 4.24% | 5.36% | 2.42% | 4.54% | 3.95% | 5.12% | 1.78%
9 | NS(=O)(=O)c1ccc(N/N=C2\C(=O)Nc3cccc(CCc4ccncc4)c32)cc1 | -3.63% | -0.21% | 3.53% | 2.64% | 7.39% | 3.41% | 8.25% | 1.54% | 7.74% | 1.83%
10 | Cc1ccc(-c2cc3c(NC(=O)C4CC4)ncnc3o2)cc1 | 1.82% | 5.52% | 18.3% | 5.91% | 24.2% | 3.97% | 22.8% | 6.11% | 23.7% | 4.71%
11 | NS(=O)(=O)c1ccc(N/N=C2\C(=O)Nc3ccc(C(=O)NCc4ccncc4)cc32)cc1 | 12.5% | 0.9% | 10% | 2.55% | 15% | 1.51% | 13.2% | 1.73% | 11.6% | 2.6%
12 | O=C(Nc1n[nH]c2nnc(-c3cccnc3)cc12)C1CC1 | -4.92% | -1.11% | 1.39% | 0.14% | 3.4% | 2.2% | 3.78% | 0.59% | 2.57% | -0.5%
13 | COC(=O)Nc1nc2cc(Oc3ccc(NC(=O)Nc4ccccc4)cc3)ccc2[nH]1 | -2.94% | 4.95% | 11.4% | 14.1% | 41% | 28.9% | 47.8% | 22.5% | 51.8% | 15.9%
14 | CC(C)c1ccc(-c2cc(-c3c[nH]nc3-c3ccccn3)ccn2)cc1 | -0.86% | 2.44% | 17.2% | 7.55% | 40.1% | 5.28% | 38.5% | 3.86% | 21.4% | 1.9%
15 | CNC(=O)c1cncc(/C=C/c2ccccc2C)c1 | 12% | 4.47% | 16.5% | 6.03% | 28.8% | 6.13% | 22.7% | 5.28% | 19.3% | 1.47%
16 | Fc1cccc(COc2ccc(Nc3ncncc3C#Cc3ccccc3)cc2Cl)c1 | -8.4% | 3.27% | 5.06% | 3.58% | 4.02% | 0.94% | 5.32% | 4.91% | 3.96% | 4.11%

Row | Structure (SMILES) | inhibition [1] | inhibition [2] | inhibition [3] | inhibition [4] | inhibition [5] | inhibition [6] | inhibition [7] | inhibition [8] | inhibition [9] | inhibition [10]
17 | O=C1Nc2ccccc2/C1=C1\CCc2cc(O)ccc21 | -3.1% | 1.09% | 9.2% | 5.59% | 15% | 4.89% | 15.4% | 5.53% | 12.8% | 4.27%
18 | CN1CCC(n2cnc(-c3ccc(F)cc3)c2-c2ccnc(NCCO)n2)CC1 | -2.04% | 2.22% | 5.59% | 3.64% | 6.05% | 0.67% | 7.5% | 5.69% | 4.05% | 3.06%
19 | CCOc1ccc2c(-c3ccnc(Nc4cc(OC)cc(C(F)(F)F)c4)n3)cnn2n1 | 3.48% | 0.14% | 4.02% | 0.25% | 6.23% | 2.11% | 7.2% | 1.15% | 6.33% | 0.17%
20 | CN(C)CCNC(=O)Nc1ccc(N(C)c2ccnc(Nc3ccc(CS(C)(=O)=O)cc3)n2)cc1 | -1.22% | 2.92% | 10.2% | 5.45% | 12.3% | 4.48% | 15.1% | 5.59% | 17.4% | 4.39%
21 | Nc1ncnc2occ(-c3ccc(NC(=O)Nc4cc(C(F)(F)F)ccc4F)cc3)c12 | 0.09% and -8.17% | 5.05% and 2.1% | 33.4% and 18.4% | 24.2% and 11.5% | 73.1% and 58.4% | 56.4% and 49.1% | 84.6% and 76.3% | 55.7% and 45.2% | 79.1% and 74% | 53.6% and 39.2%
22 | COc1ccccc1-c1cc(/C=C2\C(=O)Nc3ncc(Br)cc32)cc(Br)c1O | -6.64% | 5.22% | 22.3% | 6.17% | 21.9% | 5.09% | 19.8% | 6.3% | 20.5% | 1.82%
23 | COc1c(C(N)=O)cc(-c2ccc(Cl)cc2)cc1-c1ccc(S(N)(=O)=O)cc1 | -4.53% | 2.38% | 3.7% | 3.77% | 5.78% | 1.02% | 1.14% | 3.13% | 5.89% | 3.24%
24 | CCCNc1cccc(-n2ncc3c(N/N=C/c4ccncc4)ncnc32)c1 | 2.09% | 27.1% | 77.2% | 37.5% | 86% | 36.8% | 85.8% | 35.7% | 83.8% | 37.5%
25 | CNC(=O)c1ncccc1Nc1nc(Nc2cc3c(cc2OC)CCCN3C(=O)CN(C)C)nc2[nH]ccc12 | 3.38% | 2.91% | 2.97% | 2.6% | 2.23% | 1.84% | 0.31% | 3.06% | 3.95% | 3.72%
26 | CCS(=O)(=O)c1ccc(OC)c(Nc2ncc(-c3cccc(C(C)=O)c3)o2)c1 | 7.27% | 15.3% | 61.6% | 19.3% | 67.3% | 20.5% | 68.5% | 30.4% | 78% | 2.67%
27 | O=C(O[C@H]1CN[C@H](C#Cc2cc3ncnc(Nc4ccc5c(cnn5Cc5ccccc5)c4)c3s2)C1)N1CCOCC1 | 0.8% | 0.73% | 0.29% | -0.26% | 1.3% | 2.14% | -0.2% | 0.53% | 0.83% | -1.97%
28 | NS(=O)(=O)c1cccc(N/C=C2\C(=O)Nc3ccccc32)c1 | 1.64% | 5.29% | 7.64% | 6.01% | 8.67% | 3.89% | 8.75% | 5.8% | 8.71% | 3.14%
29 | COc1cc(N2CCN(C(C)C)CC2)ccc1Nc1nc(Nc2cccc(F)c2C(=O)O)c2cc[nH]c2n1 | -0.16% | 3.61% | 5.65% | 1.72% | 3.69% | 1.07% | 2.29% | 4.74% | 5.16% | 3.83%
30 | OCCCNc1nccc(-c2c(-c3ccc(F)cc3)nn3cc(C(F)(F)F)ccc23)n1 | -2.02% | 3.05% | 3.11% | 3.42% | 3.33% | 2.71% | 3% | 4.61% | 3.52% | 1.5%
31 | CC1=C(C(=O)Nc2ccc3[nH]ncc3c2)C(c2ccc(F)cc2)N=C(c2ccc(C(F)(F)F)nc2)N1 (stereo not given) | 1.5% | 2.72% | 3.5% | 2.21% | 1.95% | 1.43% | 3.71% | 1.86% | 3.9% | 1.97%
